Experimental data reported in PubChem BioAssay AID1159580 (chemical genetic matrix, 2015).
Out of some 5,500 compounds screened, about 2,000 (36%) were called active. Not shown: some 18% with an inconclusive outcome. Cut-off read from the data, not from the text of the source: active = normalized growth mostly below about 0.91 (no sharp cut-off); inconclusive = no clear call, values can overlap the other calls; inactive = mostly above about 0.92. The list shows a part of the results.

Assay: chemical genetic growth profiling, strain panel (AID 1159580);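 note: tested at 20 µM; growth read once vehicle control cultures reached saturation at 30 °C; 1 = growth at the plate median or of vehicle wells; lower values mean less growth of the strain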
Details: growth OD

Measured: normalized growth

C[N+](C)(C)CC(O)CC(=O)O (stereo unspecified)
inactive: S. cerevisiae deletion strains, locus YKL009W, strain mrt4, stronger effect = lower value 1.03 | S. cerevisiae deletion strains, locus YKL068W, stronger effect = lower value 1 | S. cerevisiae deletion strains, locus YKL085W, strain MDH1 (second series), stronger effect = lower value 1.02 | S. cerevisiae deletion strains, locus YKL085W, strain MDH1, stronger effect = lower value 1.02 | S. cerevisiae deletion strains, locus YKL160W, strain elf1, stronger effect = lower value 0.982 | S. cerevisiae deletion strains, locus YKL190W, strain CNB1, stronger effect = lower value 1.01 | S. cerevisiae deletion strains, locus YKR001C, strain vps1, stronger effect = lower value 0.993 | S. cerevisiae deletion strains, locus YKR026C, strain gcn3, stronger effect = lower value 0.98 | S. cerevisiae deletion strains, locus YKR091W, strain srl3, stronger effect = lower value 0.977 | S. cerevisiae deletion strains, locus YLL001W, strain dnm1, stronger effect = lower value 0.975 | S. cerevisiae deletion strains, locus YLL026W, stronger effect = lower value 0.991 | S. cerevisiae deletion strains, locus YLL041C, strain sdh2, stronger effect = lower value 0.985 | S. cerevisiae deletion strains, locus YLR027C, strain aat2, stronger effect = lower value 0.982 | S. cerevisiae deletion strains, locus YLR039C, strain RIC1, stronger effect = lower value 1 | S. cerevisiae deletion strains, locus YLR058C, strain SHM2, stronger effect = lower value 1.01 | S. cerevisiae deletion strains, locus YLR102C, strain apc9, stronger effect = lower value 0.997 | S. cerevisiae deletion strains, locus YLR113W, strain HOG1, stronger effect = lower value 0.994 | S. cerevisiae deletion strains, locus YLR221C, strain rsa3, stronger effect = lower value 1.03 | S. cerevisiae deletion strains, locus YLR258W, strain gsy2, stronger effect = lower value 0.981 | S. cerevisiae deletion strains, locus YLR262C, strain YPT6 (second series), stronger effect = lower value 1.01 | S. cerevisiae deletion strains, locus YLR262C, strain YPT6, stronger effect = lower value 1.02 | S. cerevisiae deletion strains, locus YLR268W, strain sec22, stronger effect = lower value 0.992 | S. cerevisiae deletion strains, locus YLR320W, strain mms22, stronger effect = lower value 0.978 | S. cerevisiae deletion strains, locus YLR330W, strain CHS5, stronger effect = lower value 1.01 | S. cerevisiae deletion strains, locus YLR342W, strain FKS1 (second series), stronger effect = lower value 0.996 | S. cerevisiae deletion strains, locus YLR342W, strain FKS1, stronger effect = lower value 0.964 | S. cerevisiae deletion strains, locus YLR357W, strain rsc2, stronger effect = lower value 0.988 | S. cerevisiae deletion strains, locus YLR370C, strain arc18, stronger effect = lower value 0.973 | S. cerevisiae deletion strains, locus YLR371W, strain rom2, stronger effect = lower value 0.999 | S. cerevisiae deletion strains, locus YLR384C, strain iki3, stronger effect = lower value 0.967 | S. cerevisiae deletion strains, locus YLR418C, strain cdc73, stronger effect = lower value 0.993 | S. cerevisiae deletion strains, locus YML016C, strain PPZ1, stronger effect = lower value 1 | S. cerevisiae deletion strains, locus YML032C, strain rad52, stronger effect = lower value 1 | S. cerevisiae deletion strains, locus YML120C, strain ndi1, stronger effect = lower value 0.998 | S. cerevisiae deletion strains, locus YML124C, strain tub3, stronger effect = lower value 1 | S. cerevisiae deletion strains, locus YMR058W, strain fet3, stronger effect = lower value 0.991 | S. cerevisiae deletion strains, locus YMR078C, strain ctf18, stronger effect = lower value 0.998 | S. cerevisiae deletion strains, locus YMR125W, strain sto1, stronger effect = lower value 0.969 | S. cerevisiae deletion strains, locus YMR129W, stronger effect = lower value 0.991 | S. cerevisiae deletion strains, locus YMR205C, strain PFK2, stronger effect = lower value 0.989 | S. cerevisiae deletion strains, locus YMR223W, strain ubp8, stronger effect = lower value 1.01 | S. cerevisiae deletion strains, locus YMR231W, strain pep5, stronger effect = lower value 0.983 | S. cerevisiae deletion strains, locus YMR263W, strain SAP30, stronger effect = lower value 1.01 | S. cerevisiae deletion strains, locus YMR307W, strain GAS1, stronger effect = lower value 0.949 | S. cerevisiae deletion strains, locus YNL067W, strain RPL9B, stronger effect = lower value 1 | S. cerevisiae deletion strains, locus YNL071W, strain lat1, stronger effect = lower value 0.992 | S. cerevisiae deletion strains, locus YNL128W, strain TEP1, stronger effect = lower value 1.01 | S. cerevisiae deletion strains, locus YNL153C, strain GIM3, stronger effect = lower value 1.01 | S. cerevisiae deletion strains, locus YNL183C, strain NPR1, stronger effect = lower value 0.922 | S. cerevisiae deletion strains, locus YNL209W, strain ssb2, stronger effect = lower value 0.989 | S. cerevisiae deletion strains, locus YNL233W, strain BNI4, stronger effect = lower value 1 | S. cerevisiae deletion strains, locus YNL248C, strain rpa49, stronger effect = lower value 0.98 | S. cerevisiae deletion strains, locus YNL250W, strain rad50, stronger effect = lower value 0.995 | S. cerevisiae deletion strains, locus YNL271C, strain bni1, stronger effect = lower value 0.996 | S. cerevisiae deletion strains, locus YNL298W, strain CLA4, stronger effect = lower value 0.984 | S. cerevisiae deletion strains, locus YNL307C, strain MCK1, stronger effect = lower value 1.01 | S. cerevisiae deletion strains, locus YNL322C, strain KRE1 (second series), stronger effect = lower value 0.963 | S. cerevisiae deletion strains, locus YNL322C, strain KRE1, stronger effect = lower value 1 | S. cerevisiae deletion strains, locus YNR049C, strain mso1, stronger effect = lower value 0.981 | S. cerevisiae deletion strains, locus YNR052C, strain pop2, stronger effect = lower value 0.994 | S. cerevisiae deletion strains, locus YOL006C, strain TOP1, stronger effect = lower value 1.03 | S. cerevisiae deletion strains, locus YOL012C, strain htz1 0.718 | S. cerevisiae deletion strains, locus YOL147C, strain pex11, stronger effect = lower value 1.01 | S. cerevisiae deletion strains, locus YOR001W, strain rrp6, stronger effect = lower value 0.999 | S. cerevisiae deletion strains, locus YOR061W, strain CKA2, stronger effect = lower value 1.01 | S. cerevisiae deletion strains, locus YOR069W, strain VPS5, stronger effect = lower value 1 | S. cerevisiae deletion strains, locus YOR070C, strain gyp1, stronger effect = lower value 0.993 | S. cerevisiae deletion strains, locus YOR080W, strain dia2, stronger effect = lower value 0.987 | S. cerevisiae deletion strains, locus YOR083W, strain WHI5, stronger effect = lower value 0.989 | S. cerevisiae deletion strains, locus YOR106W, strain vam3, stronger effect = lower value 0.968 | S. cerevisiae deletion strains, locus YOR136W, strain idh2, stronger effect = lower value 0.991 | S. cerevisiae deletion strains, locus YOR144C, strain elg1, stronger effect = lower value 1 | S. cerevisiae deletion strains, locus YOR184W, strain ser1, stronger effect = lower value 1.01 | S. cerevisiae deletion strains, locus YOR231W, strain MKK1, stronger effect = lower value 0.989 | S. cerevisiae deletion strains, locus YOR265W, strain rbl2, stronger effect = lower value 0.996 | S. cerevisiae deletion strains, locus YOR270C, strain vph1, stronger effect = lower value 1.01 | S. cerevisiae deletion strains, locus YOR290C, strain snf2, stronger effect = lower value 0.977 | S. cerevisiae deletion strains, locus YOR316C, strain cot1, stronger effect = lower value 1 | S. cerevisiae deletion strains, locus YPL051W, strain arl3, stronger effect = lower value 0.982 | S. cerevisiae deletion strains, locus YPL055C, strain LGE1, stronger effect = lower value 1.04 | S. cerevisiae deletion strains, locus YPL078C, strain atp4, stronger effect = lower value 0.986 | S. cerevisiae deletion strains, locus YPL106C, strain sse1, stronger effect = lower value 0.978 | S. cerevisiae deletion strains, locus YPL240C, strain hsp82, stronger effect = lower value 1 | S. cerevisiae deletion strains, locus YPL241C, strain CIN2, stronger effect = lower value 1 | S. cerevisiae deletion strains, locus YPL256C, strain CLN2, stronger effect = lower value 0.983 | S. cerevisiae deletion strains, locus YPR119W, strain clb2, stronger effect = lower value 0.988 | S. cerevisiae deletion strains, locus YPR141C, strain kar3, stronger effect = lower value 0.995 | S. cerevisiae deletion strains, locus YPR163C, strain tif3, stronger effect = lower value 0.994 | S. cerevisiae deletion strains, locus YPR167C, strain met16, stronger effect = lower value 1 | S. cerevisiae deletion strains, strain wtn01, stronger effect = lower value 0.989 | S. cerevisiae strains, strain wild type, stronger effect = lower value 1.01
